Compound activity (PubChem)
ERAP1 inh – inhibitors of human ERAP1 aminopeptidase; recombinant ERAP1, Leu-AMC fluorescence, 60 min; inhibition, % at 10.7 µM; 340,000 tested, 0.15% active; AID 652197;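 active = mean replicate inhibition of at least 30%, or all replicates individually reaching that 30% level; inactive = mean below 30% and not every replicate reaching it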;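 also: 0% = neutral control wells and 100% = L-leucinethiol positive control wells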
rRNA inh HTS – inhibits bacterial ribosomal RNA function over humanized ribosomes | 350,000 tested, 1.6% active | E. coli WT GFP vs humanized-ribosome RFP mutants, fluorescence, 24 h; active compounds read low; DMSO median 0, no signal -100 | GFP signal change (wild-type ribosome), % (test concentration not listed) | AID 720706;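 active = significant combined selectivity score with lowered wild-type GFP, culture density cut under 30%, mutant RFP and density less affected; inactive = any of these conditions unmet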
CFTR F508del cor – CFTR F508del correction in bronchial cells | 350,000 tested, 0.36% active | CFBE cells, YFP halide quenching; stimulated with forskolin plus potentiator P3; % fluorescence drop versus neutral controls | activity (quench increase), % at 7.58 µM;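 active = mean added fluorescence quench of at least 8% versus neutral control, with both replicates also reaching 8%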;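 also: cells transiently co-express mutant CFTR-F508del with the halide-sensitive YFP; corrector assay measuring rescue of mutant channel to the surface after 24 h compound exposure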
ARNT-TACC3 inh – disruptors of human ARNT/TACC3 interaction; Q9Y6A5; AlphaScreen His-ARNT PAS-B/GST-TACC3 binding, luminescence; TACC3 fragment carries E629A point mutation; inhibition, % at 9.99 µM; 390,000 tested, 0.66% active;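 active = mean inhibition of replicates at least 50% and at least half of replicates each reaching 50%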;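 also: 0% = complete ARNT plus TACC3 wells and 100% = ARNT alone without TACC3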
PvdQ acylase – blocks Pseudomonas aeruginosa PvdQ acylase activity | purified PvdQ acylase, fluorescence plate reader | inhibition, % at 10 µM | 340,000 tested, 0.063% active; in the data active = inhibition above about 30%, passing the limit was not always enough;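 also: 0% = vehicle neutral wells and 100% = reference inhibitor wells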
An asterisk follows results filed as active; / = not tested or not shown. Only some compounds are listed: those with a hit (about 2.1% of all), similar ones and a draw of the others.

SMILES | ERAP1 inh | rRNA inh HTS | CFTR F508del cor | ARNT-TACC3 inh | PvdQ acylase
COc1ccc(S(=O)(=O)Nc2ccccc2C(=O)NCc2cccnc2)cc1C | -3 | -3 | -2 | 7 | -2
CO[C@H]1CN(C)C(=O)c2cc(NC(=O)C3CC3)ccc2OC[C@@H](C)N(Cc2ccncc2)C[C@@H]1C | 3 | -2 | 0 | -10 | /
O=S(=O)(c1ccc(F)cc1)N1CCCCN2[C@H](CO)[C@@H](c3ccc(-c4ccccc4F)cc3)[C@@H]2C1 | 3 | / | 0 | 1 | /
O=C(c1ccco1)N1CCN(C(=S)Nc2ccc(Br)cc2Cl)CC1 | -2 | -44* | 3 | / | 2
C[C@H](CO)N1C[C@H](C)[C@@H](CN(C)C(=O)Nc2ccc3c(c2)OCO3)OCCCC[C@H](C)Oc2ccc(NC(=O)CCCN(C)C)cc2C1=O | 1 | 3 | 1 | -29 | /
O=c1c2ccccc2sn1-c1ccc(Cl)cc1Cl | 81* | -23 | 0 | / | /
CN1C(=O)c2cc(NC(=O)c3ccc(F)c(F)c3)ccc2OC[C@H]2O[C@@H](CC(=O)N3CCCCC3)CC[C@@H]21 | 1 | -10 | -2 | -2 | /
Cc1[nH]n(-c2ccccc2)c(=O)c1C(C[N+](=O)[O-])c1ccc(Br)cc1 (stereo not given) | / | / | / | 48* | -3
CC(C)n1cc(/C=C/c2cc[n+](C)cc2)c2ccccc21 | 24 | 79 | 9.2* | 3 | -3
CCNc1nc(NCC)nc(N(C)N)n1 | / | / | / | 70* | -5
N#CCCCCn1ccc(NC(=O)c2ccc(Cl)cc2O)n1 | 6 | -30* | -1 | 3 | 6
N=c1c(C(=O)NC2CCCC2)cc2c(=O)n3ccccc3nc2n1CC1CCCO1 (stereo not given) | -2 | -3 | 3 | -4 | -30
CC1CC1C(=O)Nc1nc(-c2ccccn2)cs1 (stereo not given) | / | / | / | 62* | -7
CC(C)c1ccc(NC(=O)CN2C(=O)NC3(CCCCCCC3)C2=O)cc1 | -1 | -24 | 9.5* | -1 | -10
O=C(c1cccc(F)c1)N1CC[C@@H]2[C@H](CO)Nc3ccc(-c4ccccc4F)cc3[C@@H]21 | -2 | -6 | 11* | 6 | /
Cc1ccc2[nH]c(=O)c(C3C(C#N)=C(N)Oc4c3ccc3cccnc43)cc2c1 (stereo not given) | / | / | / | 50* | -1
CCCC(=O)NC(c1ccc(OC)c(OC)c1)c1cc(Cl)c2cccnc2c1O (stereo not given) | -1 | 10 | -6 | / | -12
C[C@H](CO)N1C[C@H](C)[C@H](CN(C)S(=O)(=O)c2ccccc2)Oc2ncccc2C1=O | 2 | 7 | -1 | -2 | /
O=C(C[C@@H]1C=C[C@@H](NS(=O)(=O)c2cccc(F)c2)[C@@H](CO)O1)N1CCCCC1 | 2 | 1 | 2 | / | /
CCOc1ccccc1N(C(=O)c1ccccc1Cl)C1=NC(C)(C)CS1 | -3 | -23* | -2 | -2 | -9
CCN(c1ccccc1)S(=O)(=O)c1ccc(Cl)c(NC(=O)CSc2nnc(C)s2)c1 | 3 | -32* | 1 | -1 | 5
Oc1c(CN2CCc3ccccc3C2)cc(Cl)c2cccnc12 | / | / | / | 58* | -1
C[C@H](CO)N1C[C@H](C)[C@@H](CN(C)C(=O)CCCN(C)C)OCCCC[C@H](C)Oc2ccc(NC(=O)c3ccccc3)cc2C1=O | 1 | -2 | 1 | -3 | /
O=C(N/N=C/c1cc([N+](=O)[O-])ccc1O)C(O)(c1ccccc1)c1ccccc1 | -4 | -17 | 1 | 49* | -2
O=C(C[C@@H]1CC[C@@H]2[C@H](COC[C@@H](O)CN2S(=O)(=O)c2ccccc2)O1)Nc1ccc(-c2ccccc2)cc1 | 1 | -3 | 0 | 12 | /
SMILES | ERAP1 inh | rRNA inh HTS | CFTR F508del cor | ARNT-TACC3 inh | PvdQ acylase
Cc1ccc(C(=O)NNC(=O)Cn2nnc3ccccc32)cc1 | -4 | -31* | -2 | -16 | -2
CC(C)C(=O)NNC(=O)c1ccccn1 | -1 | -5 | 0 | 51* | -11
O=C(C[C@@H]1C=C[C@@H](NC(=O)Cc2ccccn2)[C@H](CO)O1)NCCc1ccccc1 | 1 | 0 | 1 | -3 | /
COc1ccc2c(c1)C(C)=CC(C)(C)N2S(=O)(=O)c1ccc(C)cc1 | 0 | -5 | -5 | 4 | -7
C[C@H]1CN([C@@H](C)CO)C(=O)Cc2cc(NC(=O)Cc3cn(C)c4ccccc34)ccc2O[C@@H]1CN(C)C(=O)Nc1ccccc1 | -2 | -1 | -3 | -7 | /
C[C@H]1CN([C@@H](C)CO)C(=O)c2cc(-c3cccc(F)c3)cnc2O[C@@H]1CN(C)Cc1ccccn1 | -2 | 1 | -1 | 17 | /
COc1ccc2cc(CN(CC3CCCO3)C(=S)Nc3ccccc3)c(=O)[nH]c2c1 (stereo not given) | -2 | -11 | 10* | 30 | 9
C[C@H]1CN([C@@H](C)CO)C(=O)Cc2cc(NS(=O)(=O)c3cccs3)ccc2O[C@@H]1CN(C)Cc1ccc(C(=O)O)cc1 | 1 | -3 | 2 | -11 | /
C[C@@H]1CN([C@H](C)CO)C(=O)c2cc(-c3cccc(C#N)c3)cnc2O[C@H]1CN(C)Cc1ccccc1 | 1 | 5 | -1 | -9 | /
CSc1cccc(NC(=S)N(CCCN2CCC(C)CC2)Cc2cccs2)c1 | 1 | -19* | 1 | 9 | -2
COC(=O)C1CCCCN1C(=O)c1cc(COc2cccc3cnccc23)on1 (stereo not given) | -2 | -31* | 0 | 4 | 12
Cc1c(/C=N/NC(N)=O)c2ccccn2c1C(=O)c1ccc(F)cc1 | -1 | -12 | 0 | 4 | 1
O=S1(=O)N[C@H](Cc2ccccc2)COc2cc(N3CCC[C@H]3CO)ccc21 | -3 | -13 | -2 | / | /
Cc1ccc(S(=O)(=O)/N=C(/Nc2c(C)n(C)n(-c3ccccc3)c2=O)c2ccccc2)cc1 | 1 | 3 | -2 | -4 | -14
COc1ccc(NC(=O)Nc2ccc3c(c2)CC(=O)N([C@@H](C)CO)C[C@H](C)[C@@H](CN(C)C(=O)Nc2ccccc2)O3)cc1 | -1 | -4 | 0 | -6 | /
N#C/C(=C/c1ccccc1OCc1ccc(F)cc1)c1ccc(C(=O)O)cc1 | 17 | -48 | -1 | -2 | -10
O=C(c1cccnc1)N1CCCCN2[C@H](C1)[C@H](c1ccc(C#Cc3ccccc3)cc1)[C@@H]2CO | / | / | -1 | 2 | /
CCOC(=O)c1c(N)sc(C(=O)Nc2ccccc2F)c1C | 3 | -26* | -2 | -1 | -9
COc1ccc(CN(C)C[C@@H]2OCCCC[C@@H](C)Oc3ccc(NC(=O)CCC(F)(F)F)cc3C(=O)N([C@@H](C)CO)C[C@H]2C)cc1 | 2 | 2 | 1 | 5 | /
COc1cc(OC)c(OC)cc1/C=C1\CC(C)C/C(=C\c2cc(OC)c(OC)cc2OC)C1=O (stereo not given) | -2 | -22* | 2 | -14 | 18
O=C(CCN1CCN(C(c2ccccc2)c2ccccc2)CC1)N/N=C/c1ccc(O)cc1O | / | / | 1 | 45* | -10
COC(=O)[C@@]1(Cc2ccccc2)[C@H]2C(=O)N(C)C(=O)[C@H]2[C@H]2CN=C(SCc3ccccc3)N21 | 0 | -16* | 2 | 24 | 8
C/C=C/c1ccc([C@@H]2[C@H](CO)N(C(C)=O)[C@H]2CNC(=O)CC2CC2)cc1 | -2 | 4 | -2 | -5 | /
C/C=C/c1cnc2c(c1)C(=O)N([C@@H](C)CO)C[C@@H](C)[C@H](CN(C)S(=O)(=O)c1ccc(OC)cc1)O2 | 2 | -4 | 0 | -2 | /
C=CCn1c(Cc2nc3ccccc3[nH]2)n[nH]c1=S | / | / | / | 49* | -4
CCCOC(c1ccccc1)(c1ccccc1)C(Oc1nc(C)cc(C)n1)C(=O)O (stereo not given) | 1 | -19* | -2 | -7 | -13
O=c1[nH]c(=O)c2[nH]c(=S)[nH]c2[nH]1 | 50* | 11 | 2 | -25 | -15
